From PubChem BioAssay (Tox21)
Inconclusive results are not listed. Activity calls are given as the source filed them. The call rests on the fitted dose curve; in most records, active means well fitted curve in the direction sought with a large enough effect in the repeat runs; inconclusive means weak or mixed curves; inactive means no such curve, though single readings can be large; an effect the other way counts as inactive or inconclusive.

Key:
[1] = A CellTox Green Cytotoxicity Assay to monitor cytotoxicity in HEK293 cells - 40 hour (AID 1224871); further: nearly all actives have a fitted effect of over 45% in size
Summary of the method: (§1)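 HEK293 cells, 600/well, were preincubated 5 hours and then exposed to compounds at 37 C for up to 40 hours. A cell-impermeant cyanine dye staining dead-cell DNA was read by fluorescence at 0, 8, 16, 24, 32 and 40 h time points.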

[2] = qHTS RealTime-Glo MT Cell Viability Assay in HEK293 cells - 16 hour (AID 1224872); further: top concentration of the series differs between compounds; nearly all actives have a fitted effect of over 50% in size
Summary of the method: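 Assay medium contained NanoLuc luciferase plus cell-permeant prosubstrate, added with HEK293 cells at 600 cells/well. After 5 h at 37 C/5% CO2 compounds were added; plates stayed at 37 C for 40 h with serial luminescence reads.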

[3] = qHTS RealTime-Glo MT Cell Viability Assay in HepG2 cells - 8 hour (AID 1224873); further: nearly all actives have a fitted effect of over 55% in size
Summary of the method: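 Real-time viability: cells seeded at 600 per well together with NanoLuc and cell-permeant prosubstrate, compounds added after 5 h incubation. Luminescence tracked at 0, 8, 16, 24, 32 and 40 h of exposure.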

[4] = qHTS RealTime-Glo MT Cell Viability Assay in HEK293 cells - 40 hour (AID 1224874); conditions: RealTime-Glo luminescence; max response: stronger effect = lower value; further: nearly all actives have a fitted effect of over 50% in size
Summary of the method: (§2)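 600 cells/well were plated with the nonlytic NanoLuc/prosubstrate reagent, pre-incubated 5 h, then given 23 nL of compound in DMSO. Incubation at 37 C for 40 h, with luminescence from viable-cell-reduced substrate read repeatedly from 0 h.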

[5] = A CellTox Green Cytotoxicity Assay to monitor cytotoxicity in HEK293 cells - 24 hour (AID 1224875); further: series mostly up to about 77 µM; nearly all actives have a fitted effect of over 45% in size
Summary of the method: as §1

[6] = A CellTox Green Cytotoxicity Assay to monitor cytotoxicity in HepG2 cells - 16 hour (AID 1224876); further: nearly all actives have a fitted effect of over 45% in size
Summary of the method: (§3)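 HepG2 cells, 600/well, preincubated 5 h with CellTox Green dye, then exposed to Tox21 compounds in DMSO at 37 C for up to 40 h. Dead-cell DNA fluorescence read at the indicated time point.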

[7] = qHTS RealTime-Glo MT Cell Viability Assay in HepG2 cells - 32 hour (AID 1224877); further: nearly all actives have a fitted effect of over 55% in size
Summary of the method: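 qHTS, HepG2, 600 cells/well, RealTime-Glo (NanoLuc + prosubstrate) added with cells; 5 h preincubation; DMSO compound addition; 37 C; luminescence at 0/8/16/24/32/40 h.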

[8] = A CellTox Green Cytotoxicity Assay to monitor cytotoxicity in HepG2 cells - 24 hour (AID 1224878); further: nearly all actives have a fitted effect of over 45% in size
Summary of the method: as §3

[9] = A CellTox Green Cytotoxicity Assay to monitor cytotoxicity in HepG2 cells - 40 hour (AID 1224879); further: nearly all actives have a fitted effect of over 40% in size
Summary of the method: as §3

[10] = qHTS RealTime-Glo MT Cell Viability Assay in HEK293 cells - 0 hour (AID 1224880)
Summary of the method: as §2
On the % scale 0 is the no-effect control and ±100 the full control effect.

NC(=O)c1ccc([N+](=O)[O-])cc1
inactive: Potency [1] | Potency [2] | Potency [3] | max response [4] 2.32% | Potency [5] | Potency [6] | Potency [7] | Potency [8] | Potency [9] | Potency [10]

CCCCC(CC)COC(=O)c1ccccc1O (centres undefined)
inactive: Potency [1] | Potency [2] | Potency [3] | max response [4] 0.0024% | Potency [5] | Potency [6] | Potency [7] | Potency [8] | Potency [9] | Potency [10]

C[N+](C)(C)CC(O)CC(=O)[O-] (centres undefined)
inactive: Potency [1] | Potency [2] | Potency [3] | max response [4] -3.45% | Potency [5] | Potency [6] | Potency [7] | Potency [8] | Potency [9] | Potency [10]

C=CCOCC(CC)(CO)COCC=C
inactive: Potency [1] | Potency [2] | Potency [3] | max response [4] 5.04% | Potency [5] | Potency [6] | Potency [7] | Potency [8] | Potency [9] | Potency [10]

CCOc1ccc(C(=O)OCCN(CC)CC)cc1
inactive: Potency [1] | Potency [2] | Potency [3] | max response [4] 4.37% | Potency [5] | Potency [6] | Potency [7] | Potency [8] | Potency [9] | Potency [10]

Cc1ccc(=O)n(-c2ccccc2)c1
inactive: Potency [1] | Potency [2] | Potency [3] | max response [4] 1.08% | Potency [5] | Potency [6] | Potency [7] | Potency [8] | Potency [9] | Potency [10]

CN1CCN(c2cc3c(cc2F)c(=O)c(C(=O)O)cn3-c2ccc(F)cc2)CC1
inactive: Potency [1] | Potency [2] | Potency [3] | max response [4] -0.934% | Potency [5] | Potency [6] | Potency [7] | Potency [8] | Potency [9] | Potency [10]

FC1(F)C(F)(F)C(F)(F)C2(F)C(F)(F)C(F)(F)C(F)(F)C(F)(F)C2(F)C1(F)F (centres undefined)
inactive: Potency [1] | Potency [2] | Potency [3] | max response [4] 1.37% | Potency [5] | Potency [6] | Potency [7] | Potency [8] | Potency [9] | Potency [10]

Cc1ccc(Cl)cc1Cl
inactive: Potency [1] | Potency [2] | Potency [3] | max response [4] 13.6% | Potency [5] | Potency [6] | Potency [7] | Potency [8] | Potency [9]

NC(=O)Nc1ccccc1
inactive: Potency [1] | Potency [2] | Potency [3] | max response [4] 3.44% | Potency [5] | Potency [6] | Potency [7] | Potency [8] | Potency [9] | Potency [10]

CCC=O
inactive: Potency [1] | Potency [2] | Potency [3] | max response [4] 5.02% | Potency [5] | Potency [6] | Potency [7] | Potency [8] | Potency [9] | Potency [10]

N[C@H]1CN(c2c(F)cc3c(=O)c(C(=O)O)cn(C4C[C@H]4F)c3c2Cl)CC12CC2 (some centres undefined)
inactive: Potency [1] | Potency [2] | Potency [3] | max response [4] 11.4% | Potency [5] | Potency [6] | Potency [7] | Potency [8] | Potency [9] | Potency [10]

COC(=O)CC(C)=O
inactive: Potency [1] | Potency [2] | Potency [3] | max response [4] 11.5% | Potency [5] | Potency [6] | Potency [7] | Potency [8] | Potency [9] | Potency [10]

CC/C=C\CCOC(C)=O
inactive: Potency [1] | Potency [2] | Potency [3] | max response [4] -1.39% | Potency [5] | Potency [6] | Potency [7] | Potency [8] | Potency [9] | Potency [10]

CCCCC/C=C\CCC=O
inactive: Potency [1] | Potency [2] | Potency [3] | max response [4] 1.73% | Potency [5] | Potency [6] | Potency [7] | Potency [8] | Potency [9] | Potency [10]

O=C(O)CN(CCOCCOCCN(CC(=O)O)CC(=O)O)CC(=O)O
inactive: cytotoxicity increase [1] 0.853% [at 0.29 µM] | activity change, negative = cytotoxicity [2] -0.382% [at 0.29 µM] | viability change, negative = cytotoxic [3] -0.725% [at 0.29 µM] | max response [4] 6.77% | activity change [5] 5.13% [at 0.29 µM, stronger effect = higher value] | cytotoxicity increase [6] -23.6% [at 0.29 µM] | activity change, negative = cytotoxic [7] 3% [at 0.29 µM] | cytotoxicity [8] -22.1% [at 0.29 µM] | cytotoxicity increase [9] -20% [at 0.29 µM] | activity change, negative = cytotoxicity [10] 4.27% [at 0.29 µM]

CC(C)(O)C#CC(C)(C)O
inactive: Potency [1] | Potency [2] | Potency [3] | max response [4] 4.69% | Potency [5] | Potency [6] | Potency [7] | Potency [8] | Potency [9] | Potency [10]

CCCCCCCCS(=O)(=O)Cl
inactive: Potency [1] | Potency [2] | Potency [3] | max response [4] 19.7% | Potency [5] | Potency [6] | Potency [7] | Potency [8] | Potency [9] | Potency [10]

CC(C)(C)c1nnc(NS(=O)(=O)c2ccccc2)s1
inactive: Potency [1] | Potency [2] | Potency [3] | max response [4] 2.61% | Potency [5] | Potency [6] | Potency [7] | Potency [8] | Potency [9] | Potency [10]

COC(=O)NN
inactive: Potency [1] | Potency [2] | Potency [3] | max response [4] 1.74% | Potency [5] | Potency [6] | Potency [7] | Potency [8] | Potency [9] | Potency [10]

CCCCCCCCCCCCCC=O
inactive: cytotoxicity increase [1] 0.449% [at 6.97 µM] | activity change, negative = cytotoxicity [2] 1.71% [at 6.97 µM] | viability change, negative = cytotoxic [3] 0.248% [at 6.97 µM] | max response [4] 5.19% | activity change [5] -4.12% [at 6.97 µM, stronger effect = higher value] | cytotoxicity increase [6] 1.97% [at 6.97 µM] | activity change, negative = cytotoxic [7] -9.48% [at 6.97 µM] | cytotoxicity [8] 1.56% [at 6.97 µM] | cytotoxicity increase [9] 0.942% [at 6.97 µM] | activity change, negative = cytotoxicity [10] 8.28% [at 6.97 µM]
